Reference: PubChem BioAssay (NCI)
Compounds without any hit were thinned out: in the full panel of roughly 79,000, 15% have a hit. Unmarked numbers belong to inactive results. The source made the active and inactive calls. No stated cut-off is given here; in the data, active means growth inhibition above about 70%; inactive means the rest.

Assay: NCI Yeast Anticancer Drug Screen. Data for the cln2 rad14 strain (AID 165);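 further: 0% = growth equal to vehicle treated cultures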
Conditions: S. cerevisiae cln2 rad14 strain, at 50.0 µM, active compounds read high
Outline: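 Each compound was tested on cln2 rad14 yeast. Inhibition of growth was calculated against vehicle-exposed controls.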

Row | SMILES | growth inhibition
1 | CCN(C(=O)c1ccc([N+](=O)[O-])cc1)C(c1ccccc1)P(=O)(c1ccccc1)c1ccccc1 (stereo not drawn) | -37%
2 | COC1(C2COc3cc(OCc4ccccc4)ccc3C2=O)C=C2OCOC2=CC1=O (stereo not drawn) | -33%
3 | Cc1nc2c(=O)[nH]c3ccccc3c2o1 | -7%
4 | CCOC(=O)C[P+](c1ccc(OC)cc1)(c1ccc(OC)cc1)c1ccc(OC)cc1 | 92.9% (active)
5 | COC(=O)C1(CC(=O)c2cccs2)NC(=S)NC(=O)C1C#N (stereo not drawn) | -3.35%
6 | COc1ccc(/C(N)=N/OCc2ccc(C#N)cc2)cc1 | 10.3%
7 | C1OC[C@@H]([C@H]2COCO2)O1 | -0.8%
8 | Nc1cccc(C(O)c2ccccc2)c1 (stereo not drawn) | 6.25%
9 | Cc1ccc(Cl)c(NC(=O)COc2ccc(Cl)cc2)c1 | -6.6%
10 | COCc1ccc(C(C)(C)CC(C)(C)C)cc1 | 13.6%
11 | O=C1CCCc2cc3c(cc21)CC1(C3)Cc2cc3c(cc2C1)C(=O)CCC3 | -10.3%
12 | CN1CC2=C(NC(=S)NC2c2ccccc2Cl)/C(=C/c2ccccc2Cl)C1 (stereo not drawn) | 10.6%
13 | N#CNC1=NC(N)C(c2nc3ccccc3[nH]2)=C(CCCC(=O)Nc2cccc([N+](=O)[O-])c2)N1 (stereo not drawn) | 25.9%
14 | NS(=O)(=O)c1cc(Br)ccc1Br | 39.6%
15 | Cc1nc(N)[nH]c(=O)c1-n1nnc2ccccc2c1=O | -2.1%
16 | CSc1nc(NC2OCC(O)C(O)C2O)cc(=O)n1C (stereo not drawn) | -4.9%
17 | C/C(N=NC(=S)N1CCCCC1)=C1\C=CC=CN1O | 97.8% (active)
18 | [N-]=[N+]=NC12CC3C4CC5CC3C(C1)C(C5)C4C2 | 10.2%
19 | O=C1OC2C(Cl)CC(Cl)CC2C=C1c1cccc([N+](=O)[O-])c1 (stereo not drawn) | -21.9%
20 | O=C1c2ccccc2N2OC3(N4CCOCC4)CCCC3C12c1ccccc1 (stereo not drawn) | 25.9%
21 | CC(C)[C@@]12O[C@@H]1CC13OC1[C@@H](O)CC[C@@]32O (stereo partly drawn) | -27.9%
22 | O=C(NNC1=NCCCCN1)Nc1ccc(Cl)cc1 | 7.4%
23 | CCN(CC)c1ccc(NC(C)=O)c(C)c1 | -15.8%

Assay: NCI Yeast Anticancer Drug Screen. Data for the bub3 strain (AID 167)
Conditions: S. cerevisiae bub3 mutant strain, at 50.0 µM, active compounds read high
Outline: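 Readout: yeast growth inhibition, expressed relative to vehicle-only wells. The test organism is a mutant strain from a panel with lesions in DNA repair or checkpoint genes.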

Row | SMILES | growth inhibition
24 | CC/C=C/CC(=O)NCc1ccc(O)c(OC)c1 | -2.9%
25 | c1ccc2cc(N3CCOCC3)ccc2c1 | -22.8%
26 | CCOC(=O)C(c1ccccc1)N(CCCN(CC)CC)c1ccccc1 (stereo not drawn) | 5.15%
27 | CC(C(O)C(F)(F)F)[N+](C)(C)C (stereo not drawn) | 10.1%
28 | Cc1ccc(NC(=O)CCCC(=O)C(C#N)c2ccccc2Cl)cc1C (stereo not drawn) | -10.1%
29 | COc1ccc(/C(Cl)=C(\C=N/O)c2ccc(OC)c(OC)c2)cc1OC | 8.15%
30 | N/C(=N\OC(=O)Nc1ccc(CSc2ccc(Cl)cc2)o1)c1ccccn1 | -16.9%
31 | CCOC(=O)C(C)N1CCCCCC1 (stereo not drawn) | -8.25%
32 | CC1(C)C=C(C(Br)c2ccc(Cl)cc2)C(=O)c2ccccc21 (stereo not drawn) | 88.2% (active)
33 | Nc1cccc(OCC(O)CN2CCN(c3ccccc3)CC2)c1 (stereo not drawn) | -1%
34 | CC(=O)C1CCC(C)(O)CC1=O (stereo not drawn) | -8.4%
35 | COC(SC)(SC)c1cc(-c2c(Cl)cccc2Cl)no1 | 27.6%
36 | CSc1nc(NC2OCC(OC(C)=O)C(OC(C)=O)C2OC(C)=O)c(N=C(C)C(C)=O)c(=O)[nH]1 (stereo not drawn) | 3.05%
37 | Cc1ccc(N=C(NN(C)C)C(c2ccccc2)c2ccccc2)cc1 | 15.4%
38 | CCN(CC)Cc1cc(Nc2c3ccc([N+](=O)[O-])cc3nc3ccc(OC)cc23)ccc1O | 53.9%
39 | O=C1C=CC(CCCCCn2ccc(=O)[nH]c2=O)C(=O)N1 (stereo not drawn) | -6.6%
40 | CC(C)(C)NC(=O)NC(C)(C)C | 20.9%
41 | CCN(C(=O)c1ccc([N+](=O)[O-])cc1)C(c1ccccc1)P(=O)(c1ccccc1)c1ccccc1 (stereo not drawn) | 2.7%
42 | COC1(C2COc3cc(OCc4ccccc4)ccc3C2=O)C=C2OCOC2=CC1=O (stereo not drawn) | 9.45%
43 | Cc1nc2c(=O)[nH]c3ccccc3c2o1 | -10.3%

Row | SMILES | growth inhibition
44 | CCOC(=O)C[P+](c1ccc(OC)cc1)(c1ccc(OC)cc1)c1ccc(OC)cc1 | 92.3% (active)
45 | COC(=O)C1(CC(=O)c2cccs2)NC(=S)NC(=O)C1C#N (stereo not drawn) | -11.3%
46 | COc1ccc(/C(N)=N/OCc2ccc(C#N)cc2)cc1 | 20.7%
47 | C1OC[C@@H]([C@H]2COCO2)O1 | 1.95%
48 | Nc1cccc(C(O)c2ccccc2)c1 (stereo not drawn) | 7.3%
49 | Cc1ccc(Cl)c(NC(=O)COc2ccc(Cl)cc2)c1 | 32.7%
50 | COCc1ccc(C(C)(C)CC(C)(C)C)cc1 | -0.45%
51 | O=C1CCCc2cc3c(cc21)CC1(C3)Cc2cc3c(cc2C1)C(=O)CCC3 | -11.2%
52 | CN1CC2=C(NC(=S)NC2c2ccccc2Cl)/C(=C/c2ccccc2Cl)C1 (stereo not drawn) | 61.8%
53 | N#CNC1=NC(N)C(c2nc3ccccc3[nH]2)=C(CCCC(=O)Nc2cccc([N+](=O)[O-])c2)N1 (stereo not drawn) | 35.9%
54 | NS(=O)(=O)c1cc(Br)ccc1Br | 17.6%
55 | Cc1nc(N)[nH]c(=O)c1-n1nnc2ccccc2c1=O | 0.9%
56 | CSc1nc(NC2OCC(O)C(O)C2O)cc(=O)n1C (stereo not drawn) | -26.9%
57 | C/C(N=NC(=S)N1CCCCC1)=C1\C=CC=CN1O | 43.2%
58 | [N-]=[N+]=NC12CC3C4CC5CC3C(C1)C(C5)C4C2 | -6.15%
59 | O=C1OC2C(Cl)CC(Cl)CC2C=C1c1cccc([N+](=O)[O-])c1 (stereo not drawn) | 11.8%
60 | O=C1c2ccccc2N2OC3(N4CCOCC4)CCCC3C12c1ccccc1 (stereo not drawn) | 60%
61 | CC(C)[C@@]12O[C@@H]1CC13OC1[C@@H](O)CC[C@@]32O (stereo partly drawn) | -6.25%
62 | O=C(NNC1=NCCCCN1)Nc1ccc(Cl)cc1 | 16.6%
63 | CCN(CC)c1ccc(NC(C)=O)c(C)c1 | 18.1%
